# Measured values as given in PubChem BioAssay AID932 (The Scripps Research Institute Molecular Screening Center, 2007).
# Screen size: about 200,000 compounds; about 5,100 (2.5%) were called active. This is one part of a sample in which actives are shown more often than they occur.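 Rule for the calls: active = activation above the screen-wide mean activation plus 3 SD (cut at about 130% in these data); inactive = the rest.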
# Assay: STAT1 signaling activators, primary screen, cell-based, HTS, luciferase reporter (AID 932);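 note: raw ratio to IFN-gamma control signal so 100% means no change and 0% no light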
# Conditions: NIH 3T3 STAT1-luciferase reporter, IFN-gamma, luminescence; at 5.5 µM; active compounds read high; 100% = IFN-gamma alone, no compound
row,Compound,activation (% of control)
1,CCn1c(CSc2nc(C)cc(C)n2)nnc1SCC(N)=O,103% (inactive)
2,COc1cc(-c2nc(-c3ccncc3)no2)cc(OC)c1OC,97.3% (inactive)
3,COc1ccc(-n2nc(C(=O)NCC(=O)Nc3cccc(C)n3)c3ccccc3c2=O)cc1,99.9% (inactive)
4,CCc1nnc(NC(=O)c2cccs2)s1,134% (active)
5,CCN(CCn1cccn1)Cc1cn[nH]c1-c1ccc(OC)cc1F,89% (inactive)
6,O=C(N/N=C\c1ccc(Br)cc1)c1ccc(Cn2cccn2)o1,118% (inactive)
7,O=C(CNC(=O)COc1ccccc1)NCCc1ccccn1,104% (inactive)
8,CCOC(=O)C1CCN(CCC(=O)Nc2cccc(C)c2)CC1,98.8% (inactive)
9,CCOc1ccc2cc(C#N)c(SCC(=O)OC)nc2c1,150% (active)
10,O=C(Cc1cccc2ccccc12)NCCC1=CCCCC1,101% (inactive)
11,COc1cccc(CNC(=O)CCC2CCCN(C(=O)c3ccoc3C)C2)c1 (centres undefined),105% (inactive)
12,COCC(=O)N=Nc1c(O)[nH]c2ccccc12,110% (inactive)
13,CNC(=O)COC(=O)c1cc(-c2ccc(OC)cc2)nc2ccccc12,99.7% (inactive)
14,COc1ccccc1-c1cc(C(=O)NCCCn2ccnc2)no1,112% (inactive)
15,Cc1ccc(-c2nc3ccccc3[nH]2)cc1N,118% (inactive)
16,Cc1c(NC(=O)Nc2ccccc2)cccc1[N+](=O)[O-],83.6% (inactive)
17,Cc1ccccc1-n1cc(CNC(=O)CC2C(=O)NCCN2C/C=C/c2ccccc2)cn1 (centres undefined),100% (inactive)
18,COc1ccc(C(C(=O)NC2CCCCC2)N(C(=O)Cc2c[nH]c3ccccc23)c2ccccc2)cc1OC (centres undefined),105% (inactive)
19,N/C(=N\OC(=O)Cc1ccc([N+](=O)[O-])cc1)c1ccccn1,139% (active)
20,Cc1ccc(C(=O)CSc2nc3ccccc3c(=O)n2N)o1,140% (active)
21,COc1ccc(-c2noc(-c3ccc(C)cc3)n2)cc1,133% (active)
22,COC(=O)c1ccc(NCC(=O)N2CCCCCC2)cc1,114% (inactive)
23,COc1ccc(S(=O)(=O)N2CCCCCC2)cc1C(=O)OCC(=O)Nc1cc(C)on1,97% (inactive)
24,Cc1ccc(C(=O)N/C(=C/c2cccs2)C(=O)NCC2CCCO2)cc1 (centres undefined),99.5% (inactive)
25,COc1ccc(N2CCN(C(=S)Nc3ccc(S(N)(=O)=O)cc3)CC2)cc1,89.8% (inactive)
26,Cc1ccc(NC(=S)N(CCN2CCCCC2)Cc2ccco2)cc1C,98% (inactive)

row,Compound,activation (% of control)
1,CC1CN/C(=C\C(=O)c2ccc(Br)cc2)C(=O)N1 (centres undefined),172% (active)
2,CSc1ccccc1NC(=O)CN(C)CC(=O)Nc1cccc(Br)c1,89.3% (inactive)
3,COc1ccc(/C=N/NC(=O)c2cccc(C(F)(F)F)c2)cc1,105% (inactive)
4,O=C(Nc1ccc2c(c1)CCC2)c1ccc(Br)s1,165% (active)
5,COc1ccc(/C(N)=N/OC(=O)Oc2ccccc2)cc1,98.3% (inactive)
6,COC(=O)c1c(C)[nH]c(C(=O)/C=C/c2ccc(Cl)cc2)c1C,98.9% (inactive)
7,CNC(=O)CSc1nnnn1-c1ccc(C)cc1C,97.7% (inactive)
8,Cc1ccc(NC(=O)CN(C)CC(=O)Nc2cccc(F)c2)cc1[N+](=O)[O-],67.3% (inactive)
9,Cc1ccc(N(CC(=O)Nc2cccc(N(C)S(C)(=O)=O)c2)S(C)(=O)=O)cc1,92.8% (inactive)
10,CN(C)c1ccc(/C=N/NC(=O)c2ccc(Cn3cc(Br)cn3)o2)cc1,135% (active)
11,Cc1cccc(N=C2NN=C(c3c[nH]c4ccccc34)CS2)c1,106% (inactive)
12,Cc1cc(=O)oc(C)c1C(=O)N1CCCCC1,104% (inactive)
13,O=C(CC12CC3CC(CC(C3)C1)C2)NCc1ccco1,97.2% (inactive)
14,Cc1cc(C)n(-c2nnc(N3CCN(c4ccccc4)CC3)nn2)n1,104% (inactive)
15,CCc1ccc(C2N3CC4([N+](=O)[O-])CN2CC([N+](=O)[O-])(C3)C4(C)C)cc1 (centres undefined),90.6% (inactive)
16,COC(C(=O)Nc1ccc(S(=O)(=O)Nc2ccc(C)c(C)c2)cc1)c1ccccc1 (centres undefined),108% (inactive)
17,Cc1cccc(C(=O)N2CCCN(C(=O)c3cccc(C)c3)CC2)c1,103% (inactive)
18,N#CC(=C1SC=CS1)c1nc(-c2ccccc2)cs1,133% (active)
19,O=C1CC(c2ccccc2)=NN1c1ccc([N+](=O)[O-])cc1,104% (inactive)
20,O=C(N/N=C/c1ccc2c(c1)OCO2)C(=O)N1CCCC1,132% (active)
21,COC(=O)CSc1ccc2nnc(CCNS(=O)(=O)c3ccc(C)cc3)n2n1,96.4% (inactive)
22,COc1cc(/C=C2/C(=O)ON=C2C)ccc1OCc1ccccc1F,129% (active)
23,Cc1nonc1C1CCCN1Cc1nc(-c2ccc(F)cc2F)oc1C (centres undefined),96% (inactive)
24,CN(C)c1ccnc2sc3c(=O)n(Cc4ccccc4)cnc3c12,78.3% (inactive)
25,COc1ccc(-n2nnnc2SCC(=O)Nc2ccccc2)cc1,99.3% (inactive)
26,O=C(NCCC1=CCCCC1)c1ccc(Cl)c([N+](=O)[O-])c1,110% (inactive)

row,Compound,activation (% of control)
1,Cc1ccc(NC(=S)N(CCCN2CCCC2)Cc2cccn2Cc2ccc(Cl)cc2)cc1,85.3% (inactive)
2,Cc1cccc(N=Nc2c(C)[nH]n(-c3ccccc3)c2=O)c1,112% (inactive)
3,O=C(c1cccs1)n1nc(NCc2ccccc2)nc1NCc1ccccc1,107% (inactive)
4,O=C(Cc1c(F)cccc1Cl)Nc1ccc(-n2cnnn2)cc1,98.6% (inactive)
5,COc1ccccc1N1CCN(C(=O)c2cc(-c3ccc(Br)cc3)on2)CC1,99.6% (inactive)
6,Cc1cccc(C)c1NC(=O)C1CCCN1C(=O)OC(C)(C)C (centres undefined),104% (inactive)
7,CCOC(=O)c1oc2c(CN3CCN(CCO)CC3)c(O)c(CC)cc2c(=O)c1-c1nc2ccccc2s1,104% (inactive)
8,CCN(CC)S(=O)(=O)c1ccc(NC(=O)c2cccnc2Cl)c(NC(=O)c2cccnc2Cl)c1,88.7% (inactive)
9,Cc1ccc(OCC(=O)NC(C)c2ccccc2)c([N+](=O)[O-])n1 (centres undefined),117% (inactive)
10,COc1ccc(-c2nc3cnccn3c2NC(C)(C)CC(C)(C)C)cc1O,102% (inactive)
11,Nc1nc(-c2sc3nc4c(cc3c2N)CCCC4)nc(N2CCOCC2)n1,153% (active)
12,COc1cccc(NC(=O)CN(C)C(C)C(=O)Nc2ccc(C#N)cc2)c1 (centres undefined),90.8% (inactive)
13,Cc1ccc(NC(=O)c2c(NC(=O)CCC(=O)O)sc3c2CCCCC3)cc1,105% (inactive)
14,CC(=O)c1cc(C#N)c(N2CCCCC2)nc1C,95.1% (inactive)
15,O=C(c1cc(-c2cccs2)on1)N1CCCCC1,162% (active)
16,O=S(=O)(ON(c1ccccc1)S(=O)(=O)c1ccccc1)c1ccccc1,105% (inactive)
17,CN(NC(=O)C1CC(=O)N(c2ccccc2)C1)C1=NS(=O)(=O)c2ccccc21 (centres undefined),97.3% (inactive)
18,CC(=O)Nc1ccc(S(=O)(=O)NC2(C(F)(F)F)C(=O)Nc3c2c(=O)[nH]c(=O)n3Cc2ccccc2)cc1 (centres undefined),108% (inactive)
19,CCOc1cc(/C=C(/C#N)c2ccc(Cl)cc2)cc(Cl)c1OCC(=O)O,56.1% (inactive)
20,CCOc1nc(-c2ccc(OC)cc2)ccc1-c1noc(-c2cc(OC)c(OC)c(OC)c2)n1,102% (inactive)
21,Cc1ccc(S(=O)(=O)NCCc2nnc3ccc(SCc4cccnc4)nn23)cc1,99% (inactive)
22,NC(=S)N/N=C/c1ccc([N+](=O)[O-])cc1,121% (inactive)
23,O=C1COc2ccc(C(=O)COC(=O)c3cccnc3Cl)cc2N1,109% (inactive)
24,CC1CCN(S(=O)(=O)c2ccc3ncn(CC(=O)N(C)C4CCCCC4)c(=O)c3c2)CC1,100% (inactive)
25,COc1ccc(NC(=S)N2N=CCC2c2ccccc2)cc1 (centres undefined),135% (active)
26,CCCCN1C(=O)CCC(C(=O)O)C1c1ccc(OC)cc1 (centres undefined),107% (inactive)

row,Compound,activation (% of control)
1,Cc1cccc(-n2ncc3c(N4CCc5ccccc54)ncnc32)c1,113% (inactive)
2,Cc1ccc(NC(=S)Nc2ncccc2C)c(C)c1,134% (active)
3,O=c1c2c(nc3n1CCCCC3)sc1c(O)cccc12,104% (inactive)
4,Cc1cccc(CSc2nnc(NC(=O)CSc3nnc(C)s3)s2)c1,107% (inactive)
5,Nc1ccc(C(=O)NCc2ccccc2)cc1,100% (inactive)
6,O=C(Cc1cccc2ccccc12)Nc1ccc2oc(-c3ccccc3)nc2c1,102% (inactive)
7,COc1ccc(C2(CNC(=O)Cc3ccc(OC)c(OC)c3)CCCC2)cc1,94.7% (inactive)
8,c1ccc2[nH]c(-c3nc4ccccc4[nH]3)nc2c1,146% (active)
9,O=C(Oc1ccc([N+](=O)[O-])cc1)c1ccc2ccccc2n1,94.7% (inactive)
10,COc1ccc2[nH]c(=O)c(-c3noc(-c4ccc(F)cc4)n3)cc2c1,114% (inactive)
11,CC(=O)Cn1ncc(N2CCOCC2)c(Br)c1=O,104% (inactive)
12,CN1CCN(C(=O)/C(=C\c2ccc3c(c2)OCO3)NC(=O)c2cccs2)CC1,98.7% (inactive)
13,O=C(Nc1ccc(Cl)cn1)c1ccc2c(c1)OCCO2,74.1% (inactive)
14,CN(c1ccc(C(=O)NCc2ccccn2)cc1)S(C)(=O)=O,106% (inactive)
15,CC(C)Oc1ccc(Cc2n[nH]c(=S)n2Cc2ccccc2)cc1Cl,90.5% (inactive)
16,CCC(O)C1CCN(Cc2cn(-c3ccc(OC)cc3)nc2-c2cccc(F)c2)CC1 (centres undefined),107% (inactive)
17,Cn1c(=NC(=O)c2ccco2)sc2cccc(F)c21,135% (active)
18,COc1ccc(/C=N/NC(=O)CNC(=O)c2ccc(S(=O)(=O)N3CCCC3)cc2)c(OC)c1,99.5% (inactive)
19,N#Cc1cccc(Nc2c3c(nc4ccccc24)CCCC3)c1,85.5% (inactive)
20,O=C(CSc1ccc(-c2cccs2)nn1)Nc1ccccc1F,104% (inactive)
21,O=C(NC1=NCCS1)[C@H](Cc1ccccc1)N1C(=O)c2ccccc2C1=O,107% (inactive)
22,Cc1cccc(CSc2ccc(-c3cccs3)nn2)c1,130% (active)
23,CN1CCN(c2ccc(NC(=O)c3ccc4c(c3)OCCO4)cc2Cl)CC1,144% (active)
24,Cc1occc1C(=O)NNC(=S)NCC(C)C,102% (inactive)
25,COc1ccc(S(=O)(=O)N2CCN(C(=O)c3cc(C)oc3C)CC2)cc1,90.8% (inactive)
26,C=CCN1C(=O)C(O)(CC(=O)c2ccccn2)c2ccccc21 (centres undefined),104% (inactive)
